We go through 43 molecules from the antibiotic and cytotoxicity screens of Wong et al. (2023).

Screen size: about 39,000 compounds; about 500 (1.3%) were called active. The sample holds actives, similar compounds and a random draw of the others, so the mix is not that of the screen.

The test system of this test is S. aureus RN4220. Put plainly: growth inhibition call (relative growth <= 0.2). To be noted: 50 µM.
With `C[C@@H]1CN([C@H](C)CO)C(=O)c2cc(NC(=O)Nc3cccc4ccccc34)ccc2O[C@@H](C)CCCCO[C@H]1CN(C)S(=O)(=O)c1ccc(F)cc1`, the growth inhibition call was “inactive”.

For `CO[C@@H]1[C@@H](O[C@@H]2O[C@H](C)[C@@H](O[C@H]3C[C@@](C)(O)[C@@H](O)[C@H](C)O3)[C@H](N(C)C)[C@H]2O)[C@@H](CC=O)C[C@@H](C)[C@@H](O[C@H]2CC[C@H](N(C)C)[C@@H](C)O2)/C=C/C=C/C[C@@H](C)OC(=O)C[C@H]1O`, the growth inhibition call is “active”.

For the molecule `C[C@H](CO)N1C[C@H](C)[C@H](CN(C)Cc2ccc(C(=O)O)cc2)OCCCC[C@H](C)Oc2ccc(NS(=O)(=O)c3ccc(F)cc3)cc2C1=O`, the growth inhibition call is “inactive”.

`Cn1cnc(S(=O)(=O)N2C[C@@H](O)COC[C@@H]3O[C@H](CC(=O)NC4CCCC4)CC[C@H]32)c1`: the growth inhibition call was “inactive”.

In the case of `CO[C@@H]1CN(C)C(=O)c2cc(NC(=O)CC(F)(F)F)ccc2OC[C@H](C)N(C(=O)C2CCOCC2)C[C@@H]1C`, the growth inhibition call is “inactive”.

On to `O=C(N[C@H]1C=C[C@H](CC(=O)N2CCOCC2)O[C@@H]1CO)c1ccccn1`, for which the growth inhibition call was “inactive”.

Take `CCNC(=O)C[C@@H]1CC[C@H](NC(=O)C2CCOCC2)[C@@H](CO)O1`: the growth inhibition call is “inactive”.

With `C[C@@H]1CN([C@@H](C)CO)C(=O)Cc2cc(NC(=O)Cn3cnnn3)ccc2O[C@H]1CN(C)S(=O)(=O)c1ccc(Cl)cc1`, the growth inhibition call is “inactive”.

`C[C@H](CO)N1C[C@H](C)[C@H](CN(C)Cc2ccncc2)Oc2ccc(NC(=O)Nc3ccc(C(F)(F)F)cc3)cc2C1=O`: the growth inhibition call was “inactive”.

With `CO[C@@H]1CN(C)C(=O)c2ccc(NC(=O)C3CC3)cc2OC[C@H](C)N(C(=O)Cc2ccccn2)C[C@H]1C`, the growth inhibition call is “inactive”.

As for `C[C@H](CO)N1C[C@H](C)[C@H](CN(C)Cc2ccc(C(=O)Nc3ccccc3N)cc2)Oc2c(NC(=O)Nc3cccc4ccccc34)cccc2C1=O`, the growth inhibition call was “inactive”.

On to `CO[C@H](CN(C)S(=O)(=O)c1ccc(Cl)cc1)[C@@H](C)CN([C@H](C)CO)S(=O)(=O)c1cccc(Cl)c1`, for which the growth inhibition call is “inactive”.

For the molecule `COc1cccc(S(=O)(=O)N[C@@H]2CC[C@H](CC(=O)NC3CCC3)O[C@@H]2CO)c1`, the growth inhibition call is “inactive”.

In the case of `COc1ccc(CN(C)C[C@@H]2Oc3ccc(NC(=O)Nc4ccc(C(F)(F)F)cc4)cc3C(=O)N([C@@H](C)CO)C[C@@H]2C)cc1`, the growth inhibition call is “inactive”.

For `C=C[C@](C)(O)CC/C=C(\C)C(=O)O[C@@H]1[C@@H](O[C@@](C)(C=C)CC/C=C(\C)C(=O)O[C@H]2C[C@@]3(C(=O)O[C@H]4OC[C@@H](O[C@H]5O[C@@H](CO)[C@@H](O)[C@@H](O[C@H]6O[C@@H](CO)[C@@H](O[C@H]7O[C@@H](CO)[C@@H](O)[C@@H](O)[C@@H]7O)[C@@H](O)[C@@H]6O)[C@@H]5O)[C@@H](O)[C@@H]4O)[C@@H](O)C[C@@]4(C)C(=CC[C@H]5[C@@]6(C)CC[C@@H](O[C@H]7O[C@@H](CO)[C@@H](O[C@H]8O[C@@H](CO)[C@@H](O)[C@@H](O[C@H]9OC[C@@H](O)[C@@H](O)[C@@H]9O)[C@@H]8O)[C@@H](O)[C@@H]7O)C(C)(C)[C@@H]6CC[C@@]54C)[C@@H]3CC2(C)C)OC[C@@H](O)[C@H]1O`, the growth inhibition call was “inactive”.

Turning to `CCC(=O)OC1C(OC2C(C)C(OC3CC(C)(OC)C(O)C(C)O3)C(C)C(=O)OC(CC)C(C)(O)C(O)C(C)C(=O)C(C)CC2(C)O)OC(C)CC1N(C)C.CCCCCCCCCCCCOS(=O)(=O)O` (stereo not drawn), the growth inhibition call was “inactive”.

Turning to `C[C@@H]1CN([C@H](C)CO)C(=O)c2cccc(NS(=O)(=O)c3cn(C)cn3)c2O[C@H]1CN(C)C(=O)NC1CCCCC1`, the growth inhibition call was “inactive”.

Consider `C[C@@H]1CN([C@@H](C)CO)C(=O)Cc2cc(NC(=O)CCCN(C)C)ccc2O[C@H]1CN(C)S(C)(=O)=O`, for which the growth inhibition call is “inactive”.

With `NC(=O)c1cc[n+](CC2=C(C(=O)[O-])N3C(=O)C(NC(=O)C(c4ccccc4)S(=O)(=O)[O-])C3SC2)cc1.[Na+]` (stereo not drawn), the growth inhibition call is “inactive”.

Consider `COc1ccc(S(=O)(=O)Nc2ccc3c(c2)C(=O)N([C@H](C)CO)C[C@@H](C)[C@@H](CN(C)C(=O)NC2CCCCC2)OCCCC[C@H](C)O3)cc1`, for which the growth inhibition call is “inactive”.

Consider `COc1ccc(S(=O)(=O)Nc2ccc3c(c2)C(=O)N([C@@H](C)CO)C[C@H](C)[C@H](CN(C)CC2CC2)O3)cc1`, for which the growth inhibition call is “inactive”.

Regarding `CON=C(C(=O)NC1C(=O)N2C(C(=O)[O-])=C(COC(N)=O)CSC12)c1ccco1.[Na+]` (stereo not drawn), the growth inhibition call is “active”.

Take `CO[C@@H]1CN(C)C(=O)c2cc(NC(=O)Nc3ccc(Cl)cc3)ccc2OC[C@@H](C)N(C(=O)Nc2c(C)noc2C)C[C@@H]1C`: the growth inhibition call is “inactive”.

Consider `CCCc1c(SCCCOc2ccc(C(C)=O)c(OCCCC(=O)O)c2CCC)ccc(C(C)=O)c1O`, for which the growth inhibition call is “active”.

`COc1ccc(S(=O)(=O)N(C)C[C@@H]2Oc3ccc(NS(C)(=O)=O)cc3C(=O)N([C@H](C)CO)C[C@@H]2C)cc1`: the growth inhibition call is “inactive”.

As to `C[C@H]1CN([C@@H](C)CO)C(=O)c2cccc(NC(=O)c3cnccn3)c2O[C@@H]1CN(C)Cc1ccncc1`, the growth inhibition call is “inactive”.

For `CC(/C=C/C(=O)NO)=C\c1ccccc1OCc1cn(-c2cccc(N(S(=O)(=O)c3ccc(C)cc3)S(=O)(=O)c3ccc(C)cc3)c2)nn1`, the growth inhibition call was “inactive”.

Turning to `S=c1[nH]cc(-c2ccccc2)[nH]1`, the growth inhibition call is “active”.

As for `C=CC[C@@H](CC(=O)N[C@H](CO)Cc1ccccc1)C(=O)N[C@H](C)COC(=O)[C@@H](CC=C)CC(=O)OC(C)(C)C`, the growth inhibition call is “inactive”.

`COc1ccc2c3c(n(c2c1)C)[C@H](CO)N(CC1CCOCC1)C[C@]13CN(C1)C(=O)Cc1cccnc1`: the growth inhibition call is “inactive”.

As to `CN(CC(=O)Nc1ccc(F)cc1F)S(=O)(=O)c1ccc2c(c1)c(=O)n(C)c(=O)n2C`, the growth inhibition call was “inactive”.

Turning to `COc1cc(Cl)ccc1Oc1ccc(Cl)cc1Cl`, the growth inhibition call is “inactive”.

As to `C[C@@H]1CN([C@@H](C)CO)C(=O)c2ccccc2-c2ccccc2CO[C@H]1CN(C)Cc1ccccc1C(F)(F)F`, the growth inhibition call is “active”.

Turning to `CN(C)C1CCN(C(=O)c2cnc(-c3noc4cc(-c5ccccc5C(F)(F)F)ccc34)s2)CC1`, the growth inhibition call is “active”.

With `Cn1c(=O)c2cc(S(=O)(=O)NCCC(=O)NC3CCCC3)ccc2n(C)c1=O`, the growth inhibition call is “inactive”.

For `CC(C)C[C@@H](N)C(=O)N[C@H]1C(=O)N[C@@H](CC(N)=O)C(=O)N[C@H]2C(=O)N[C@H]3C(=O)N[C@H](C(=O)N[C@H](C(=O)O)c4cc(O)cc(O)c4-c4cc3ccc4O)[C@H](O)c3ccc(c(Cl)c3)Oc3cc2cc(c3O[C@@H]2O[C@H](CO)[C@@H](O)[C@H](O)[C@H]2O[C@H]2C[C@](C)(N)[C@H](O)[C@H](C)O2)Oc2ccc(cc2Cl)[C@H]1O`, the growth inhibition call is “active”.

`CCCNC(=O)N1[C@@H]2Cn3c(cccc3=O)[C@H]1[C@@H](C(=O)NCC(F)(F)F)[C@@H]2CO`: the growth inhibition call is “inactive”.

In the case of `C[C@H]1CN([C@@H](C)CO)C(=O)CCCn2nncc2CO[C@@H]1CN(C)S(=O)(=O)c1ccc(Oc2ccccc2)cc1`, the growth inhibition call is “inactive”.

For `C[C@@H]1CCCCO[C@@H](CN(C)C(=O)Nc2ccccc2)[C@@H](C)CN([C@@H](C)CO)C(=O)c2cc(NC(=O)Nc3ccc(C(F)(F)F)cc3)ccc2O1`, the growth inhibition call is “inactive”.

For `C[C@@H]1CN([C@H](C)CO)C(=O)c2cc(NC(=O)CCCN(C)C)ccc2O[C@H]1CN(C)C(=O)Nc1ccccc1`, the growth inhibition call is “inactive”.

For the molecule `CC1COC2=C1C(=O)C(=O)c1c2ccc2c1CCCC2(C)C` (stereo not drawn), the growth inhibition call was “active”.

As for `CCOC(=O)OC(C)OC(=O)C1N2C(=O)C(NC(=O)C(N)c3ccccc3)C2SC1(C)C.Cl` (stereo not drawn), the growth inhibition call was “active”.

Regarding `C[C@@H]1CN([C@@H](C)CO)C(=O)Cc2cc(NC(=O)NC3CCCCC3)ccc2O[C@H]1CN(C)S(C)(=O)=O`, the growth inhibition call was “inactive”.
